Sampled rows, rich in hits. Any-hit rate of the full collection: about 19%.
HT1080 IDH1KD tx: HT-1080 IDH1 knockdown cell toxicity (counter line). HT-1080 IDH1 knockdown viability, ATP luminescence, 48 h. Potency, µM (series often up to 46.1 µM), usual class: cytotoxic. actives 2% (n = 360,000)
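Cytotoxicity counter-line: IDH1KD HT-1080, 48 h, CellTiter-Glo. Curves classed by r2, magnitude and activity.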
IL1B secr inh: inflammasome signaling inhibition, IL-1 beta readout | THP-1 LPS/ATP IL-1B secretion, AlphaLISA, 16 h; active compounds read low | activity change, % at 57.5 µM | actives 4.7% (n = 360,000); in the data active = activity change below about -50%; inconclusive = mostly about -30% to -49%
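THP-1 cells pretreated 1 hr with compounds (up to 57.5 uM final), then stimulated with LPS (250 ng/mL final) plus ATP (1.25 mM final); secreted IL-1B measured by AlphaLISA after 16 hr, decreased signal indicating inhibition.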
TDP1 cell noCPT: qHTS for Inhibitors of human tyrosyl-DNA phosphodiesterase 1 (TDP1): qHTS in cells in absence of CPT; Potency, µM (series often up to 46.2 µM), most hits filed as inhibitors; actives 15% (n = 420,000); DT40 Tdp1-/- hTDP1 cells, no CPT, ATP luminescence, 48 h; AID 686978, 2013; also: nearly all actives have a fitted effect of over 55% in size
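Growth kinetics read by CellTiter-Glo luminescence after ≥48 hr at 37 °C. Cells: DT40 Tdp1-/- stably carrying human TDP1, 400 per well, compound exposure in the absence of CPT (DMSO vehicle).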
HT1080-NT tox: kills 2HG-producing HT-1080-NT fibrosarcoma cells. HT-1080-NT fibrosarcoma viability, CellTiter-Glo ATP luminescence, 48 h. Potency, µM (highest dose often 46.1 µM), hits mostly cytotoxic. actives 1.6% (n = 360,000);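 also: NT is the 2HG producing partner of a matched IDH1 knockdown line; nearly all actives have a fitted effect of over 55% in size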
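Fibrosarcoma NT cells, 750 per well in 5% FBS RPMI, were exposed to compound for 48 hours. Viability: CellTiter-Glo luminescence.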
TDP1 cell CPT: growth inhibition of DT40 Tdp1-/-;hTDP1 cells with camptothecin (screen for TDP1 inhibitors); actives 12% (n = 420,000); Potency, µM (titrated, usually from 46.2 µM), most hits filed as inhibitors; chicken DT40 Tdp1-/-;hTDP1 cells + 20 nM CPT, ATP luminescence, 48 h; AID 686979; also: nearly all actives have a fitted effect of over 55% in size
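Chicken DT40 Tdp1-/- cells stably complemented with human TDP1 were seeded at 400 cells/well in medium containing 20 nM camptothecin, exposed to pin-transferred compounds, and grown at 37 °C for at least 48 hr. Viability was read as ATP luminescence.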
Of the large screens only hits and unclear results are named; the others gave an inactive call. Unless noted, calls follow the shape of the dose curve; as a rule, active = well fitted curve in the direction sought with a large enough effect; inconclusive = small, poorly fitted or top-dose-only effect, or another doubt; inactive = no such curve, though single readings can be large; an effect the other way counts as inactive or inconclusive.

C=CC[C@@H](CC(=O)NCCO)C(=O)N[C@@H](C)COC(=O)[C@H](CC=C)CC(=O)OC(C)(C)C	none
CCC1CN(C(=O)N2CCC(C(=O)NCc3cccs3)CC2)c2ccccc2O1 (configuration not stated)	TDP1 cell noCPT 20.6µM, TDP1 cell CPT 20.6µM (no result: HT1080 IDH1KD tx, IL1B secr inh, HT1080-NT tox)
CCCCNC(=S)N/N=C/c1cccc(OCC)c1O	TDP1 cell noCPT 2.06µM, TDP1 cell CPT 1.16µM
COc1ccccc1CCNC(=O)C(=O)NCC(c1ccco1)S(=O)(=O)c1cccs1 (configuration not stated)	TDP1 cell noCPT inconclusive, TDP1 cell CPT 21µM (no result: HT1080 IDH1KD tx, IL1B secr inh, HT1080-NT tox)
Cc1nonc1C1CCCN1Cc1nc(-c2ccccc2Cl)oc1C (configuration not stated)	TDP1 cell noCPT 15µM, TDP1 cell CPT inconclusive
O=C(NCCN1C(=O)S/C(=C\c2ccc(Cl)c([N+](=O)[O-])c2)C1=O)C1=COCCO1	HT1080 IDH1KD tx inconclusive, IL1B secr inh -103.0, TDP1 cell noCPT 8.2µM, HT1080-NT tox 14.6µM, TDP1 cell CPT 20.6µM
O=C(Cc1cccs1)Nc1nc(-c2ccc(F)cc2F)cs1	HT1080 IDH1KD tx inconclusive, IL1B secr inh -69.5, TDP1 cell noCPT inconclusive, TDP1 cell CPT 10.3µM
Cc1ccc(NC(=O)CNc2cc(S(=O)(=O)N3CCOCC3)ccc2N2CCOCC2)cc1S(=O)(=O)N(C)C	TDP1 cell noCPT inconclusive
O=C(CCn1cnc2ccccc21)N/N=C/c1ccccc1O	HT1080 IDH1KD tx inconclusive, TDP1 cell noCPT 23µM, HT1080-NT tox inconclusive, TDP1 cell CPT inconclusive
COC(=O)C1=C(C(=O)OC)[C@@H]2N(Cc3ccccc3)c3ccccc3[C@@]23C[C@@H](C(=O)OC)N(C(=O)CC(C)C)C3=N1	none
Cc1c(Cl)ccc(S(=O)(=O)Nc2cccnc2)c1Cl	none
CCOc1ccccc1OCCCC(=O)Nc1nc2ccccc2[nH]1	none
O=C(NCCCC(=O)N1CCCCC1)c1ccc(Cl)cc1	none
COc1ccc(CNC(=O)C(=O)NCC(c2cccnc2)N2CCN(c3ccccc3)CC2)cc1 (configuration not stated)	TDP1 cell noCPT 13µM, TDP1 cell CPT 16.4µM (no result: HT1080 IDH1KD tx, IL1B secr inh, HT1080-NT tox)
Cc1cc(C(=O)N/N=C/c2ccc([N+](=O)[O-])o2)c(C)o1	TDP1 cell noCPT 18µM, HT1080-NT tox inconclusive, TDP1 cell CPT 21µM
CCN(Cc1ccccc1)C(c1cc2cc(C)cc(C)c2[nH]c1=O)c1nnnn1CCOC (configuration not stated)	IL1B secr inh -52, TDP1 cell noCPT inconclusive, TDP1 cell CPT inconclusive
O=C(NCCNc1ccc([N+](=O)[O-])cc1C(F)(F)F)c1cccc(F)c1	TDP1 cell noCPT 21µM, TDP1 cell CPT inconclusive
COc1ccc(CCNC(=O)C(=O)NCc2cccs2)cc1OC	TDP1 cell noCPT 29µM, TDP1 cell CPT inconclusive
CN(C)c1ccc(C=NNC(=S)Nc2ccc(F)cc2)cc1	IL1B secr inh inconclusive, TDP1 cell noCPT 4.6µM, TDP1 cell CPT 3.7µM
O=C1C(Cl)=C(NCCN2CCOCC2)C(=O)c2ccccc21	HT1080 IDH1KD tx 18µM, IL1B secr inh -96, TDP1 cell noCPT 16µM, HT1080-NT tox inconclusive, TDP1 cell CPT inconclusive
CCCNC(=O)c1ccc(CN2CCOCC2)cc1	none
CCOc1ccc(CNC(=O)C(CC)n2nc(C)n3c(cc4occc43)c2=O)cc1OC (configuration not stated)	none
C=CCC[C@@H](CCCCC)OC(=O)/C=C/[C@H](O)[C@@H](O)C[C@H](O)CC=C	IL1B secr inh -55, TDP1 cell noCPT inconclusive, HT1080-NT tox inconclusive, TDP1 cell CPT inconclusive
O=C(Nc1cccnc1)c1ccc(NS(=O)(=O)c2cc([N+](=O)[O-])ccc2Cl)cc1	none
Cc1ccc(N=Nc2c(N)nn(-c3ccccc3)c2N)cc1	HT1080 IDH1KD tx 9.2µM, TDP1 cell noCPT 4.61µM, HT1080-NT tox 10.3µM, TDP1 cell CPT 3.66µM
Cc1ccc(S(=O)(=O)N(C)C[C@H]2Oc3cc(C#Cc4ccccc4)ccc3S(=O)(=O)N([C@H](C)CO)C[C@@H]2C)cc1	TDP1 cell noCPT 9.2µM, TDP1 cell CPT 10µM
CCCCN1C(=O)C(CC(=O)NCCCN(C)C)CC(C(=O)N2CCCCCC2)=C1C (configuration not stated)	none
O=C(COC(=O)c1ccccn1)NCCc1ccc(Cl)cc1	none
COc1ccc(N2N=NN(C(C)C)C2=C(Cl)c2nnnn2-c2ccc(OC)cc2)cc1	HT1080 IDH1KD tx inconclusive, TDP1 cell noCPT 8.2µM, TDP1 cell CPT 5.8µM (no result: IL1B secr inh)
O=C(Nc1ccc(F)cc1)C(c1ccncc1)N1CCN(CC(=O)N2CCCC2)CC1 (configuration not stated)	none
Cc1ccc2nc(-c3ccc(F)cc3)c(Cc3cccc(Cl)c3)n2c1	HT1080 IDH1KD tx inconclusive, TDP1 cell noCPT 25.9µM, HT1080-NT tox inconclusive, TDP1 cell CPT 20.6µM
O=Cc1ccc(OCc2ccc3ccccc3c2)cc1	none
CCn1nc(C)cc1C(=O)N1CCCC(C(=O)c2ccc(Oc3ccccc3)cc2)C1 (configuration not stated)	TDP1 cell noCPT inconclusive, TDP1 cell CPT inconclusive
Cn1nc(C(=O)Nc2ccccc2)c2c1-c1ccccc1S(=O)(=O)C2	IL1B secr inh inconclusive, TDP1 cell CPT inconclusive
COc1cc(OC)nc(Oc2ccccc2C(=O)Oc2ccccc2Cl)n1	none
CC1Cc2ccccc2N1C(=O)COC(=O)/C=C/c1ccc(F)cc1 (configuration not stated)	none
COc1cccc(COC(=O)c2c(C)nn(-c3ccccc3)c2Cl)c1OC	TDP1 cell noCPT inconclusive
CC(=O)c1cccc(S(=O)(=O)NCC(c2ccco2)N2CCCCC2)c1 (configuration not stated)	TDP1 cell noCPT 16.4µM, TDP1 cell CPT inconclusive
COc1ccccc1-c1nn2c(-c3ccco3)nnc2s1	TDP1 cell noCPT 18.4µM, TDP1 cell CPT inconclusive
COc1ccc(CCNC(=O)CCn2c(=O)c3ccccc3n(CC(=O)Nc3ccccc3F)c2=O)cc1OC	none (no result: HT1080 IDH1KD tx, IL1B secr inh, HT1080-NT tox)
C[C@@H](NC(=O)[C@@H]1Cc2ccccc2CN1)C(=O)NC1CCCCC1	none
Cc1nn(C)c(Cl)c1CN1CCC(CO)(CC2CCCCO2)CC1 (configuration not stated)	none
Cc1cc(C)nc(NC(=O)CN2C(=O)c3ccccc3S2(=O)=O)n1	none
Cc1ccc(C)c(N2CCN(C(=O)c3cc4sccc4n3C)CC2)c1	HT1080 IDH1KD tx inconclusive, TDP1 cell noCPT inconclusive, HT1080-NT tox inconclusive, TDP1 cell CPT inconclusive
CC1=C(C)CS(=O)N(S(=O)(=O)c2ccccc2)C1 (configuration not stated)	HT1080 IDH1KD tx inconclusive, IL1B secr inh -50, TDP1 cell noCPT 10µM, HT1080-NT tox inconclusive, TDP1 cell CPT 23µM

Assay outcomes deposited in PubChem by National Center for Advancing Translational Sciences (NCATS).
